# For part of these data: Results with a measured potency or affinity are listed apart.
# Tests used:
# Design in all cases: scale not given: direction of the effect not stated beside the values
# [1] = molecular target: Protein translocase subunit SecA (Escherichia coli (strain K12)) (UniProt P10408); experiment: Assay to Identify E. coli SecA ATPase Inhibitors; format: functional; conditions: 30 µM
# [2] = molecular target: T1, Ubiquitin-activating enzyme e1, putative (Leishmania donovani (strain BPK282A1)) (UniProt E9BSI1); experiment: Leishmania donovani Ubiquitin Activating Enzyme (LdE1); format: functional; conditions: 30 µM
# T1 sequence (whole entry): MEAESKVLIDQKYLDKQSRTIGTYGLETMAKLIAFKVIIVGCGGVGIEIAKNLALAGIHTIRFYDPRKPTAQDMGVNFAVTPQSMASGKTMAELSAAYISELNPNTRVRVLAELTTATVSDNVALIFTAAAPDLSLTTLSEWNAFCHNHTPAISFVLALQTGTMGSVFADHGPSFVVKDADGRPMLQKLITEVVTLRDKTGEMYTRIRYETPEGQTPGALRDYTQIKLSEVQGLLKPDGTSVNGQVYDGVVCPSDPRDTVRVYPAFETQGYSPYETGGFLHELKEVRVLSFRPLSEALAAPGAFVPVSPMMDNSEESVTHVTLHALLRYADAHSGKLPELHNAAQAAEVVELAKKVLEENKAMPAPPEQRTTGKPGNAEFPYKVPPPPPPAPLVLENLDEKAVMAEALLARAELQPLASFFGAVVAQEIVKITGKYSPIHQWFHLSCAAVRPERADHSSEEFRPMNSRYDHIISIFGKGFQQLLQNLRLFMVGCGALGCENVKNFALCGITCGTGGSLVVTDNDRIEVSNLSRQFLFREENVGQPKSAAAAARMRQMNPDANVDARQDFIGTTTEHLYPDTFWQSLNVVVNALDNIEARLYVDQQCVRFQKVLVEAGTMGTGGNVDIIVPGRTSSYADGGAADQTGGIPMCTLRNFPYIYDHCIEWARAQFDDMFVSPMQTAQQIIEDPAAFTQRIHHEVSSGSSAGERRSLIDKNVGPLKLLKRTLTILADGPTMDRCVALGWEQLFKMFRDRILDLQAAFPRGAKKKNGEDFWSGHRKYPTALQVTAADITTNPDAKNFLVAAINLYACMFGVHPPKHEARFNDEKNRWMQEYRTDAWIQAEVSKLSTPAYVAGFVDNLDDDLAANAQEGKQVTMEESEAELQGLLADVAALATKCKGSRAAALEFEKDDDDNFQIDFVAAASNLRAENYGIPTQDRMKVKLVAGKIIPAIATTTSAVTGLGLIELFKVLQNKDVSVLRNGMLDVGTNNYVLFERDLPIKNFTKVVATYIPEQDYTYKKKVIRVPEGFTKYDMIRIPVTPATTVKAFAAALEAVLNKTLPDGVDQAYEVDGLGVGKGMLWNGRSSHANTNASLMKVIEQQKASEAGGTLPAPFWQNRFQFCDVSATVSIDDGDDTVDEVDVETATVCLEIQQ
# [3] = molecular target: AMP-activated protein kinase, AMPK (Homo sapiens) (UniProt P54646+O43741+P54619+Q9UGJ0+Q9Y478+Q13131+Q9UGI9); experiment: AMP-dependent Kinase enzyme assay. An in vitro enzyme assay that detects ADP turnover that is directly proportional to AMPK activity. This uses naive AMPK that is activated during the assay with MK-8722; format: functional; conditions: 30 µM
# [4] = molecular target: Sialic acid-binding Ig-like lectin 9 (Homo sapiens) (UniProt Q9Y336); experiment: Hs-Siglec9 ALPHAscreen SOP 20170721; conditions: 10 µM
# Trypanosoma cruzi = experiment: Trypanosoma cruzi phosphomannomutase and mannose-1-phosphate guanylyltransferase assay; format: functional; conditions: 10 µM
# [5] = molecular target: T2, Arginase-2, mitochondrial (Homo sapiens) (UniProt P78540); experiment: in vitro enzyme assay to detect the production of urea directly proportional to the activity of Arginase II; format: functional; conditions: 33.3 µM; further: in the data most compounds retested in dose-response had high values
# T2 sequence (whole entry): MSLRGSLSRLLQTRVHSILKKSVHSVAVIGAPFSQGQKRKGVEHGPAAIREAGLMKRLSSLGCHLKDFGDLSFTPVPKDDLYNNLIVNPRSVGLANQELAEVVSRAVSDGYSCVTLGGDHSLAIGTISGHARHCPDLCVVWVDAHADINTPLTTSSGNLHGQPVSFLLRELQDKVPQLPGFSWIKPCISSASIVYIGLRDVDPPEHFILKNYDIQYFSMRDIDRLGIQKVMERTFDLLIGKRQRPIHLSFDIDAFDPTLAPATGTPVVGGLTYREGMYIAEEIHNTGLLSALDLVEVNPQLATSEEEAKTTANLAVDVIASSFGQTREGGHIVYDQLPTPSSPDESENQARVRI
# [6] = molecular target: T3, Proteasome subunit beta (Trypanosoma cruzi) (UniProt O96673); experiment: Trypanosoma cruzi proteasome chymotrypsin-like activity (TcProtChymo) assay.; further: in the data most compounds retested in dose-response had high values; format: functional; conditions: 9.37 µM
# T3 sequence (whole entry): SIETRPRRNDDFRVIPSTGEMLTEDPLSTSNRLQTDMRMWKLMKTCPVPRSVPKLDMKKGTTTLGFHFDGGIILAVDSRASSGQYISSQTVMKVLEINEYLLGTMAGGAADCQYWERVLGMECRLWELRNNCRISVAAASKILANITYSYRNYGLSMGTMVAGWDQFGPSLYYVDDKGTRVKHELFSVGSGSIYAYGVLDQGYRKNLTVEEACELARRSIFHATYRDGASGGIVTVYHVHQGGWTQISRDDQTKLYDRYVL
# Homo sapiens = species: Homo sapiens; experiment: To identify inhibition of the IFN signalling (Jak-Stat) pathway via expression of an eGFP reporter gene under the control of an IFN-stimulated response element (ISRE) containing MxA promoter.; format: functional; conditions: 30 µM
# [7] = molecular target: T4, Tyrosyl-tRNA synthetase, putative (Trypanosoma cruzi (strain CL Brener)) (UniProt Q4DSP6); experiment: Trypanosoma cruzi tyrosyl tRNA synthetase (TcYRS) _High Tyrosine SOP; format: functional; conditions: 30 µM; further: in the data most compounds retested in dose-response had high values
# T4 sequence (whole entry): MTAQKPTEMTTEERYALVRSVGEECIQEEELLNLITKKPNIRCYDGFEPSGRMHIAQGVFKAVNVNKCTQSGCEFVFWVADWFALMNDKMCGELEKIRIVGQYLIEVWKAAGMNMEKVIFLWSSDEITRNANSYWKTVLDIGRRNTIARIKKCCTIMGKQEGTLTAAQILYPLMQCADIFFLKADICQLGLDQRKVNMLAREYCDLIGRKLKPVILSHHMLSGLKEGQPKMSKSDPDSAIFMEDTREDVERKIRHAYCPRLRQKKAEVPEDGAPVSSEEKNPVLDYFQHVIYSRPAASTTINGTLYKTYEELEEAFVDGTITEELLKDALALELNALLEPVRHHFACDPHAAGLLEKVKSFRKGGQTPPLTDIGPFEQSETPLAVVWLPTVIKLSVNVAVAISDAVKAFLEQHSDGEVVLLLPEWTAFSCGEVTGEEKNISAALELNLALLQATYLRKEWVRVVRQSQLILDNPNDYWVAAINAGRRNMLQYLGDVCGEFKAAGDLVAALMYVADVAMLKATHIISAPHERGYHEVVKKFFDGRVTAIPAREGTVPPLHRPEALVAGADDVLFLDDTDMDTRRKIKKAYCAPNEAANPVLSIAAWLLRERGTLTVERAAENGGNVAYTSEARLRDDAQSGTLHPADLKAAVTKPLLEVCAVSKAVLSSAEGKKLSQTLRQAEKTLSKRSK
# [8] = molecular target: T4, Tyrosyl-tRNA synthetase, putative (Trypanosoma cruzi (strain CL Brener)); experiment: Trypanosoma cruzi tyrosyl tRNA synthetase (TcYRS) SOP; format: functional; conditions: 30 µM
# [9] = molecular target: Chromo domain-containing protein 1 (Saccharomyces cerevisiae (strain ATCC 204508 / S288c) (Baker's yeast)) (UniProt P32657); experiment: ScCHD-1 Enzyme Inhibition Assay; format: functional; conditions: 30 µM; further: in the data most compounds retested in dose-response had high values
# Chain of Chromo domain-containing protein 1 (Saccharomyces cerevisiae (strain ATCC 204508 / S288c) (Baker's yeast)) (P32657 whole entry, the tested form may be a part): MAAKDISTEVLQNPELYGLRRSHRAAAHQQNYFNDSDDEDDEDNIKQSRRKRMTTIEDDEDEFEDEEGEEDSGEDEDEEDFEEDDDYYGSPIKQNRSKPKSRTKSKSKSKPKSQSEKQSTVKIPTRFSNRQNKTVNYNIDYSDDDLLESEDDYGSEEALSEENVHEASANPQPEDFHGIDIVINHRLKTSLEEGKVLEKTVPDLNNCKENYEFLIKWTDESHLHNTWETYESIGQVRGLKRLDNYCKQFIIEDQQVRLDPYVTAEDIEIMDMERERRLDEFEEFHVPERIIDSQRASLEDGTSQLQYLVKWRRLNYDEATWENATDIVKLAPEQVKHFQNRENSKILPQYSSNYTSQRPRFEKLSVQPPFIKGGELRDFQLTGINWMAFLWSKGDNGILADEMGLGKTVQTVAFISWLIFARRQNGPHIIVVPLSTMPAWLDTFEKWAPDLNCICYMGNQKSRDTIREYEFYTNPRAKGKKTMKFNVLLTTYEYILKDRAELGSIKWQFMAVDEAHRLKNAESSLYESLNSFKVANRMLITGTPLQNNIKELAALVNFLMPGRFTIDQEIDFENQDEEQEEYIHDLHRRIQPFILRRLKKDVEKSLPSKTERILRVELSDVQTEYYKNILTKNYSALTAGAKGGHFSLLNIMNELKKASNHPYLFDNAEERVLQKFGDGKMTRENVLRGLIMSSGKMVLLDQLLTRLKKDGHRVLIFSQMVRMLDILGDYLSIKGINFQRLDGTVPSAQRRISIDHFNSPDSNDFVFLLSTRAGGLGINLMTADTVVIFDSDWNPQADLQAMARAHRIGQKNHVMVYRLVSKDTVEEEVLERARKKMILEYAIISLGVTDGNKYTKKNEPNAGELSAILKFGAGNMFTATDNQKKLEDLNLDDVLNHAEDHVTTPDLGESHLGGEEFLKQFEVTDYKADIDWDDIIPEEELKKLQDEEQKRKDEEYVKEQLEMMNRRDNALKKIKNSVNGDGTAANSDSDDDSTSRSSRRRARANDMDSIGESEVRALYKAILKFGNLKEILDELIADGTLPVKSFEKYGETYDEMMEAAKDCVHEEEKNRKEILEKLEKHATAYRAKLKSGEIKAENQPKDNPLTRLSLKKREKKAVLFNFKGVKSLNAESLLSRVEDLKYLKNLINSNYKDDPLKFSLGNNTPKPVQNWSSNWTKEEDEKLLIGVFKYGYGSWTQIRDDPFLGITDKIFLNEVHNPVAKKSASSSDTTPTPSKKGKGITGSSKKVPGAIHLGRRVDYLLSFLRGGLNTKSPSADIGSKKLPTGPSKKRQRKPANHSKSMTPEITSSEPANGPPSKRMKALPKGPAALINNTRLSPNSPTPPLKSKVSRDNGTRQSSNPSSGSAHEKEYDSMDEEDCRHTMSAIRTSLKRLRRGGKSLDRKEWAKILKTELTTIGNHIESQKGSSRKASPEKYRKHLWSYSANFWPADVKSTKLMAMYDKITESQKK
# Chain of Sialic acid-binding Ig-like lectin 9 (Homo sapiens) (Q9Y336 whole entry): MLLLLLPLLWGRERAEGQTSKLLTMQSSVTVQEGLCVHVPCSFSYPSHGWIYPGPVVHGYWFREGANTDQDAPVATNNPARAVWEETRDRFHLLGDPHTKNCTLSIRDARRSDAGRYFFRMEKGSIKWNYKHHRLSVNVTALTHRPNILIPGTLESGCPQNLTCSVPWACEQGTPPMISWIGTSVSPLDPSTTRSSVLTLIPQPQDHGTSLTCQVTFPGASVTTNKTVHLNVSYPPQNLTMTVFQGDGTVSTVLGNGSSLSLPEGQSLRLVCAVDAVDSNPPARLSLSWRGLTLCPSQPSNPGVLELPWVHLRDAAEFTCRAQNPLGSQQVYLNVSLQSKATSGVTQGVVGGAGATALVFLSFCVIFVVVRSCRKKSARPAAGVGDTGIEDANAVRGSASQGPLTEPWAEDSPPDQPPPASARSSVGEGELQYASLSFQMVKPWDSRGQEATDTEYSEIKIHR
# Chain of Protein translocase subunit SecA (Escherichia coli (strain K12)) (P10408 whole entry): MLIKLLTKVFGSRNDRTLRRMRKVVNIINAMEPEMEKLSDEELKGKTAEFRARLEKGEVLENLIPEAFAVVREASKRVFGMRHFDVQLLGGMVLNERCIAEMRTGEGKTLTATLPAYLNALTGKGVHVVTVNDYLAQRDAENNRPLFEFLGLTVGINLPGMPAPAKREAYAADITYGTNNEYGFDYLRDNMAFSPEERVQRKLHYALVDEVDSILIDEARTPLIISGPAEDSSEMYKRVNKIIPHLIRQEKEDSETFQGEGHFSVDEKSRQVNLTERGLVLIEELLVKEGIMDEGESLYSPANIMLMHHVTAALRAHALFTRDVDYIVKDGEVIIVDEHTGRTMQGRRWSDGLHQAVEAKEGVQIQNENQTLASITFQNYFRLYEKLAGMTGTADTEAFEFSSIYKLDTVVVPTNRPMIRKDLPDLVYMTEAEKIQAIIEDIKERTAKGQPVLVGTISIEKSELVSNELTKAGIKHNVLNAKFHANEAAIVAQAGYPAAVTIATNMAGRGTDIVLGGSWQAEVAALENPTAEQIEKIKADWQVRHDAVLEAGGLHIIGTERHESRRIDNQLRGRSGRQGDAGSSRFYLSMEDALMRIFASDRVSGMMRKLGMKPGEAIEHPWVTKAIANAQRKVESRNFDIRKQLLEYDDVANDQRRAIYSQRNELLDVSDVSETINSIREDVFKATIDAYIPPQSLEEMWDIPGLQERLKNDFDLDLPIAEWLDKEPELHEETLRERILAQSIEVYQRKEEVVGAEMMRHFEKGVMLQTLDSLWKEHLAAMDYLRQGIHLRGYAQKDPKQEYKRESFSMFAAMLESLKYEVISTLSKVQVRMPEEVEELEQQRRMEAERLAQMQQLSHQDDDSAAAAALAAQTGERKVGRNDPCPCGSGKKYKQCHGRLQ
Compound,Percent Effect [1],Percent Effect [2],Percent Effect [3],Percent Effect [4],Percent Effect (Trypanosoma cruzi),Percent Effect [5],Percent Effect [6],Percent Effect (Homo sapiens),Percent Effect [7],Percent Effect [8],Percent Effect [9]
CN(C)C(=O)CC1CC2(CCN(c3ncccn3)CC2)c2ccccc21 (stereo unspecified),-7.49%,5.41%,5.36%,-1.25%,3.32%,2.92%,4.14%,6.8%,5.94%,3.66%,-4.19%
Cc1ccc(N2CCCC(NCc3cccc4c3OCCO4)C2)nn1 (stereo unspecified),-2.62%,16.2%,-11.3%,0.447%,-1.23%,-2%,7.39%,-7.93%,10.3%,18.5%,-10.3%
COc1cccc(C(=O)N2CCCC(C(=O)CCc3ccccc3)C2)c1 (stereo unspecified),-1.46%,11%,17.6%,10.9%,1.96%,4.54%,20.1%,23.4%,1.07%,7.5%,-8.9%
Cc1ccc(=O)n(CC2(O)CCN(Cc3cc(C)c(O)c(C)c3)CC2)n1,-6.97%,23%,-6.19%,7.09%,6.52%,-2.55%,13.3%,-3.64%,2.15%,14.3%,45.6%
Cc1n[nH]c(C2CN(C(=O)CCc3ccsc3)CCO2)n1 (stereo unspecified),-6.4%,-2.74%,2.76%,0.78%,0.783%,-7.27%,-2.13%,-11.9%,0%,2.5%,0.695%
Cc1cccc(N2CCN(CCNC(=O)c3ccnn3C)CC2)c1,0.195%,5.41%,-1.81%,-4.27%,-4.88%,3.75%,14.6%,6.3%,9.9%,11%,5.87%
O[C@H]1CCN(Cc2ccoc2)[C@H]1Cc1cccnc1,-6.91%,0%,3.99%,-6.85%,-1.16%,-54.7%,5.47%,13.5%,4.17%,2.5%,-9.55%
CCn1nc(C)cc1C(=O)Nc1cc(F)ccc1OCC1CCCO1 (stereo unspecified),-3.27%,2.6%,19.7%,7.39%,0.686%,-0.21%,9.78%,34%,4.76%,9.41%,-11.3%
CS(=O)(=O)NCC1CCCN(C(=O)Nc2cccnc2N2CCCC2)C1 (stereo unspecified),-5.11%,13.2%,-26.3%,-7.09%,-6.33%,2.37%,16.4%,-14.6%,2.13%,5.2%,-7%
Cc1n[nH]c(C2CN(C(=O)c3cnc[nH]3)CCO2)n1 (stereo unspecified),-2.98%,7.79%,4.4%,7.68%,3.62%,-1.05%,12.8%,-9.06%,5.71%,21.2%,-19.1%
Cc1nn(C)c(N2CCOCC2)c1CNC1CCOc2ccccc21 (stereo unspecified),-4.35%,10.1%,-4.31%,8.19%,1.04%,0.38%,2.54%,-11.4%,7.39%,11.4%,-3.12%
c1ccc(-c2nnc(CNCCn3cccn3)o2)cc1,-3.18%,-10.1%,1.44%,-1.76%,1.79%,3.04%,1.72%,-4.79%,6.4%,8.86%,-8.2%
Cc1csc(N2CCCN(C(=O)C(C)n3ccnc3)CC2)n1 (stereo unspecified),-4.19%,8.11%,5.77%,0.506%,6.78%,-2.77%,-0.718%,10.8%,5.94%,15.8%,1.79%
COc1cccc(CN(C)C(=O)CN2CCN(CCO)CC2)c1,-2.96%,8%,-6.71%,1.75%,0.292%,3.12%,24.6%,14.1%,9.29%,16.1%,-7.41%
COc1cccc(CCC2CCCN(C(=O)c3n[nH]c4c3CCC4)C2)c1 (stereo unspecified),-4.51%,-18.9%,3.21%,4.19%,-1.35%,-8.1%,5.69%,46.1%,11.1%,2.44%,-1.85%
Cc1cccc(CN2C[C@H]3OC(=O)N(CCCN4CCOCC4)[C@H]3C2)n1,-5.71%,5.33%,0.534%,17%,0.682%,2.08%,11.9%,2.81%,10.4%,16.1%,-8.08%
COc1cnc(C2(O)CCN(C(=O)c3ccncc3)CC2)c(OC)n1,-4.14%,4.05%,8.66%,2.87%,2.77%,-1.16%,3.74%,8.85%,2.15%,9.09%,-11.8%
CC1CCN(CCNC(=O)c2ccccc2N2CCOCC2)CC1,0.622%,11%,-2.96%,1.48%,-1.98%,-2.79%,24.1%,5.31%,13.5%,16.1%,-2.45%
Cc1noc(C(C)C)c1C(=O)NS(=O)(=O)c1ccc(Cl)cc1,-5.93%,2.63%,7.93%,1.74%,3.8%,0%,17.9%,9.23%,6.38%,7.79%,3.02%
O=C(c1cccnc1N1CCOCC1)N1CCCC(n2ccnc2)C1 (stereo unspecified),-1.05%,18.4%,3.79%,3.27%,-3.76%,-1.53%,9.36%,0.0212%,4.41%,17.1%,-9.1%
Cc1nc(CC(=O)N2CCCN(c3ccc(C#N)cc3)CC2)cs1,-2.43%,0%,5.74%,-0.961%,-5.55%,-4.73%,14.5%,2.28%,2.13%,5.2%,-1.52%
